Rows were chosen to be rich in hits. Some 2.6% of all compounds tested hit in one or more screens of this group.
SIAE primary – human SIAE inhibition, primary screen; 0.69% of 370,000 active; inhibition, % at 9.66 µM; Q9HAT2; SIAE FP-Rh probe binding, fluorescence polarization;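 active = inhibition above a cutoff: mean of compounds within the control limits plus 3 SD of those, cut at about 17% in these data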;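 note: 0% = plate median of compound wells and 100% = probe without SIAE protein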
TCR CD3 inh – blocks the human TCR-CD3 interaction | TAMRA-labeled TCR probe fluorescence, biochemical | inhibition, % at 9.4 µM | 0.37% of 360,000 active;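 note: recombinant mutant TCR 2C K166C tagged with TAMRA read by polarization; 0% = receptor in buffer alone and 100% = receptor with positive control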
PAD4 FP inh – PAD4 (human) enzyme inhibition. Q9UM07. recombinant PAD4, RCA probe fluorescence polarization. inhibition, % at 6.36 µM. 0.41% of 330,000 active. AID 485272;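 active = percent inhibition above a cutoff equal to the mean of all tested compounds plus 3 SD, cut at about 15% in these data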;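 note: 0% = PAD4 with RCA probe and DMSO and 100% = probe without PAD4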
Target sequence (Q9UM07 whole entry, looked up): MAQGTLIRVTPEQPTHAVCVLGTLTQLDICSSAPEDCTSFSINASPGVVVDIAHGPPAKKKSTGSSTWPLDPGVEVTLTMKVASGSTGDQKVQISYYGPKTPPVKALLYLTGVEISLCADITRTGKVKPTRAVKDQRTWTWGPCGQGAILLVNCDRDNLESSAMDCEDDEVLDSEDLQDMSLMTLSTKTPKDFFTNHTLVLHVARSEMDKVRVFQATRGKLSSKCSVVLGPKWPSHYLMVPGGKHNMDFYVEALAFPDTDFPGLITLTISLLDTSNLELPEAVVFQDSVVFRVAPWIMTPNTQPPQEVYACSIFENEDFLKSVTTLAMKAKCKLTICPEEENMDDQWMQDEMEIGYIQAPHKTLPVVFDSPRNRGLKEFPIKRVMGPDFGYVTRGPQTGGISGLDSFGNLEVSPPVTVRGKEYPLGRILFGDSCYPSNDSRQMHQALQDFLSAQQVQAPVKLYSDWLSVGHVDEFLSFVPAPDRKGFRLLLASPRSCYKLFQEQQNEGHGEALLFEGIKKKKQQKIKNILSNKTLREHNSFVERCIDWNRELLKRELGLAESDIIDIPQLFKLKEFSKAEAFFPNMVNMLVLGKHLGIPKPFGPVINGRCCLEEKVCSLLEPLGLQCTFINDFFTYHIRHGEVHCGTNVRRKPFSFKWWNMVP
Fam108B inh – Fam108B inhibition, counter-screen for RBBP9 inhibitors; recombinant Fam108B, FP-Rh probe fluorescence polarization; inhibition, % at 9.51 µM; 0.33% of 300,000 active; AID 1947;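 active = inhibition above the screen mean inhibition plus 3 SD, computed separately per campaign, cut at about 18% in these data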;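 note: inhibitors lower polarization as less probe binds the enzyme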
PRMT1 FP inh – PRMT1 (human) inhibition, primary screen; 1.3% of 370,000 active; AID 652257; inhibition, % at 2.79 µM; Q99873; recombinant PRMT1, activity-based probe fluorescence polarization;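 active = inhibition above about 21% made by adding two undisclosed values, limit read from the data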
PME-1 inh – blocks human protein phosphatase methylesterase 1 | Q9Y570 | 0.53% of 320,000 active | recombinant PME-1, FP-Rh probe fluorescence polarization | inhibition, % at 5.9 µM;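 active = inhibition above the campaign mean of all compounds plus 3 SD, cut at about 26% in these data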;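 note: competitive labeling of PME-1 active site by serine hydrolase directed probe; 0% = PME-1 with DMSO and 100% = wells lacking PME-1 enzyme; inhibitors block probe labeling so polarization falls and inhibition rises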
Fam108b confirm – confirmation of mouse Fam108b serine hydrolase inhibitors; recombinant Fam108b, FP-Rh probe fluorescence polarization; inhibition, % at 9.51 µM; shares compounds with Fam108B inh; AID 1978; 44% of 930 active;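 active = inhibition above a limit from the primary screen, the mean over all compounds plus 3 SD, cut at about 19% in these data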;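 note: 0% = median of active Fam108b wells and 100% = catalytically dead S170A mutant; inhibitors free the probe so polarization falls as inhibition rises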
Fam108b ABPP HTS – inhibits mouse Fam108b in gel-based ABPP. shares compounds with Fam108B inh. recombinant Fam108b, fluorophosphonate probe. inhibition, % at 20 µM. 44% of 260 active; in the data active = inhibition above about 40%
PAD4 FP conf – confirmation of human PAD4 inhibitors; shares compounds with PAD4 FP inh; recombinant PAD4, RCA probe fluorescence polarization; inhibition, % at 6.36 µM; 28% of 1,200 active;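 active = mean inhibition across replicates above the hit cutoff set by the earlier primary screen, cut at about 15% in these data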;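 note: inhibitors block active-site labeling by the probe so polarization falls; 0% = PAD4 with probe and DMSO and 100% = probe without PAD4 enzyme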
BSA TAMRA ctr – BSA probe counter-screen for TCR-CD3 inhibitors. shares compounds with TCR CD3 inh. TAMRA-labeled BSA probe fluorescence counterscreen. inhibition, % at 9.4 µM. 10% of 1,200 active. AID 652035; in the data active = inhibition above about 23%;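 note: 0% = buffer low control and 100% = reference high control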
TCR-CD3 inh conf – confirmation of human TCR-CD3 interaction inhibitors; shares compounds with TCR CD3 inh; TAMRA-labeled TCR probe fluorescence binding assay; inhibition, % at 9.4 µM; 48% of 1,200 active; AID 652036
SIAE inh conf – confirmation of human SIAE inhibitors | shares compounds with SIAE primary | SIAE FP-Rh activity-based probe, fluorescence polarization | inhibition, % at 9.66 µM | 13% of 2,300 active;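 active = mean inhibition of the replicates above the hit cutoff set in the primary screen, cut at about 17% in these data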;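 note: 0% = SIAE with DMSO and probe and 100% = probe without SIAE; inhibitors lower polarization as more probe stays unbound to SIAE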
Active calls of the source: *; . = no result shown; + = active, no number. Cut-off read from the data, not from the text of the source, unless noted: active = inhibition above about 19%; inactive = the rest.

SMILES	SIAE primary	TCR CD3 inh	PAD4 FP inh	Fam108B inh	PRMT1 FP inh	PME-1 inh	Fam108b confirm	SIAE inh conf	others
COC(=O)c1cc(C)nc2c1C(=O)C(=O)C=C2N1CCOCC1	13	-4	72*	71*	0	36*	82*	.	Fam108b ABPP HTS=0;PAD4 FP conf=67*
COc1ccc(/C=N/NC(=O)c2ccc(O)cc2)cc1CN1CCCc2ccccc21	26*	-5	2	27*	0	27*	33*	-4
CCCCn1c(NS(=O)(=O)c2ccccc2)c(S(=O)(=O)c2ccc(C)cc2)c2nc3ccccc3nc21	5	-3	66*	54*	5	28*	2	.	PAD4 FP conf=-5
Oc1nc(Nc2cccc(Cl)c2)sc1/C=C1\C=Nc2ccccc21	26*	-3	-4	34*	1	49*	33*	-19	Fam108b ABPP HTS=95*
CN1c2ccccc2C(C)(C)[C@]12C=Cc1cc(O)ccc1O2	-78	-17	-76	-1	10	-64	.	.
O=C(Nc1ccc2[nH]c(=S)sc2c1)Nc1ccccc1F	26*	1	-4	26*	16	78*	49*	-6	Fam108b ABPP HTS=90*
O=[N+]([O-])c1cc([N+](=O)[O-])c2c(=Nc3ccccc3)n(-c3ccccc3)n(O)c2c1	25*	26*	1	19*	7	22	27*	11
CCNc1ccc2noc3c2c1C(=O)c1ccccc1-3	98*	126*	112*	115*	154*	111*	149*	91*	Fam108b ABPP HTS=95*;PAD4 FP conf=102*;BSA TAMRA ctr=+;TCR-CD3 inh conf=187*
O=C(COC(=O)/C=C/c1cccs1)Nc1nc(-c2cccc(Br)c2)cs1	30*	-1	-5	21*	2	44*	5	16
Nc1nonc1N/N=C/c1c(O)ccc2ccccc12	18*	16	1	24*	1	30*	6	-22
C=Cc1ccc(C(=O)N(Cc2ccc(F)cc2)C(C(=O)N(C)C2CCCC2)c2ccc(OC)c(OC)c2)cc1 (stereo not given)	0	.	.	.	3	.	.	.
CCc1[nH]c(=S)c(C#N)c(-c2ccccc2)c1C(=O)OC	0	7	1	0	6	-1	.	.
CCCC[C@@H]1C(=O)N2N=Cc3ccccc3[C@H]2N2N=Cc3ccccc3[C@@H]12	12	.	.	.	0	.	.	.
CCOC(=O)c1cc(CC)sc1N1C(=O)CC(Sc2ncccc2C(=O)O)C1=O (stereo not given)	4	4	-3	1	8	6	.	.
Cc1c(Br)c(O)c(Br)c2sc(=O)oc12	29*	25*	-1	29*	80*	18	1	10	BSA TAMRA ctr=-8;TCR-CD3 inh conf=5
O=C(Nc1cccc(-c2csc(Nc3ccc(Cl)cc3)n2)c1)c1cc([N+](=O)[O-])cc(C(F)(F)F)c1	29*	8	3	59*	1	35*	68*	-16	Fam108b ABPP HTS=100*
Cn1c(=O)c(N)c2c3c(c(Br)ccc31)C(=O)c1ccccc1-2	28*	32*	106*	29*	180*	37*	26*	25*	PAD4 FP conf=126*;BSA TAMRA ctr=18;TCR-CD3 inh conf=23*
Oc1ccc(C2CNCCc3c2cc(O)c(O)c3Cl)cc1 (stereo not given)	-2	5	-2	2	0	-2	.	.
C[C@H]1CCCN1c1cccc2c1S(=O)(=O)N1CC[C@@H](C1)O2	-3	.	.	.	2	.	.	.
O=C(N/N=C\c1c(O)ccc2ccccc12)c1ccc(O)cc1	27*	28*	2	23*	-2	19	-1	-48	BSA TAMRA ctr=-12;TCR-CD3 inh conf=21*
CCOc1cc(-c2nc(-c3ccccc3)c(-c3cc([N+](=O)[O-])ccc3C)[nH]2)ccc1O	24*	-7	-7	21*	3	11	8	6
O=C(N1CCC(C(O)(c2ccccc2)c2ccccc2)CC1)n1ncc(C(O)(c2ccccc2)c2ccccc2)n1	-7	.	.	.	-2	.	.	.
O=[N+]([O-])c1cccc(N/N=C/c2cccc(O)c2O)c1	23*	7	-1	26*	3	41*	11	-6
CCNC(=O)C[C@H]1CC[C@H]2[C@@H](COc3ccc(NC(=O)Nc4ccccc4)cc3C(=O)N2C)O1	-1	.	.	.	-2	.	.	.
COc1ccc2ccccc2c1C(O)c1nccn1C (stereo not given)	57*	79*	26*	26*	85*	29*	55*	43*	Fam108b ABPP HTS=0;PAD4 FP conf=39*;BSA TAMRA ctr=6;TCR-CD3 inh conf=3
SMILES	SIAE primary	TCR CD3 inh	PAD4 FP inh	Fam108B inh	PRMT1 FP inh	PME-1 inh	Fam108b confirm	SIAE inh conf	others
CC(C)Nc1nnc(SCC(=O)Nc2ccc3c(c2)C(=O)c2ccccc2C3=O)s1	27*	7	-6	30*	1	57*	12	-11
O=C(O)CCCNc1cc(N2CCN(C(=O)c3ccco3)CC2)c2noc3c2c1C(=O)c1ccccc1-3	62*	79*	-7	35*	19	6	41*	33*	Fam108b ABPP HTS=75*
COc1ccc(Oc2c(Cl)cnn(CC(=O)C(c3ccccc3)c3ccccc3)c2=O)cc1	3	.	.	.	0	.	.	.
Cc1cc(C)cc(OC[C@@H](O)CN2CCC(C(O)(c3ccccc3)c3ccccc3)CC2)c1	2	.	.	.	-7	.	.	.
COc1ccc(OC)c(C2CC(=O)N3CN(c4cccc(Cl)c4)CSC3=C2C#N)c1 (stereo not given)	0	-6	-6	2	18	2	.	.
COc1ccc(N2CCN(CCCNC(=O)COc3ccc(C)cc3)CC2)cc1	3	.	.	.	5	.	.	.
CCn1c(CSc2nnc(-c3ccncc3)n2CCOC)nc2cc(C(=O)O)ccc21	19*	32*	48*	25*	0	32*	35*	38*	Fam108b ABPP HTS=25;PAD4 FP conf=58*;BSA TAMRA ctr=160*;TCR-CD3 inh conf=109*
COc1ccc(Nc2nnc(SC(C(=O)Nc3ccc(OC)c(Cl)c3)c3ccccc3)s2)cc1 (stereo not given)	20*	-10	-5	38*	-1	52*	25*	-3
CCCCNC(=O)C[C@@H]1C(=O)N(Cc2ccc(OC)cc2)C2=CCN(C(=O)OC(C)(C)C)C[C@]21C(=O)OCC	10	.	.	.	-1	.	.	.
NC(=NCCc1c[nH]c2ccccc12)NC(=O)OCc1ccccc1	1	.	.	.	3	.	.	.
